The values below come from the supplement of paper PMC10338343.

± gives the standard deviation.

Assay [1] relates to MILI (PIWIL2) piRISC loaded with piRNA #1 (26 nt). Nature of the assay: pre-steady-state target cleavage rate (min^-1); guide: piRNA #1 5'p-UGAGGUAGUAGGUUGUAUAGUAUCCA; higher = faster piRNA-guided slicing of the target. The note with it: auxiliary factor: 500 nM mouse GTSF1. The essentials: (§1)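 At 33 °C in HEPES–potassium acetate buffer, a transcribed, DNA-blocked target RNA library […] was exposed for 0–8 or 0–960 min to 1 nM active affinity-purified piRISC carrying a single synthetic guide, with or without 500 nM GTSF1 partner protein. Uncleaved targets were sequenced and normalised to depth and to weakly complementary targets. With three trials pooled and k3 capped at 0.0001 min^-1, a burst-and-steady-state fit produced the pre-steady-state cleavage rate.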

The subject of assay [2] is EfPiwi piRISC loaded with piRNA #1 (26 nt). In words: pre-steady-state target cleavage rate (min^-1); auxiliary factor: 500 nM Ephydatia muelleri Gtsf1; guide: piRNA #1 5'p-UGAGGUAGUAGGUUGUAUAGUAUCCA; MIWI and MILI are mouse PIWI proteins and EfPiwi is from a freshwater sponge; tags in brackets are library labels; higher = faster piRNA-guided slicing of the target. An outline of the steps:
as §1

Regarding GGAGUGGAUACUAUACAAUCUACUACCUCA, the entries for the “pre-steady-state target cleavage rate” value in assay [1] and in assay [2] were 0.127 ± 0.009 and 0.105 ± 0.038, respectively.

For “GGAGACCAUACUAUACAACCUACUAGGAGA [g6:g23:cont:t1A]”, the “pre-steady-state target cleavage rate” value in assay [1] came out at 0.00402 ± 0.0038; in assay [2], 0.00788 ± 0.0042.

Regarding GGAGACCAUAACUAUACAACCUACUACCUCA, the “pre-steady-state target cleavage rate” value turned out to be 0.135 ± 0.0094 in assay [1] and 0.138 ± 0.043 in assay [2].

As for GGAGACGAUACUAAACAACCUUCUACCUCA, the “pre-steady-state target cleavage rate” value in assay [1] worked out at 0.00978 ± 0.003; in assay [2], 0.00427 ± 0.004.

With GGAGACCUAUGAGUACAACCUACUACCUCA, the “pre-steady-state target cleavage rate” value in assay [1] worked out at 0.00674 ± 0.0022; in assay [2], 0.00713 ± 0.004.

For the sequence GGAGAGGAUACUAUACAACCUACUACCUAA, the “pre-steady-state target cleavage rate” value in assay [1] came to 0.125 ± 0.011; in assay [2] it was 0.0131 ± 0.0058.

GGAGACGAUACUAUACAACCUACUCACCUCA: the “pre-steady-state target cleavage rate” value in assay [1] worked out at 0.122 ± 0.019; in assay [2], 0.00418 ± 0.0019.

Consider GGAGACCUAUCUAUACAACCCACUACCUCA, for which the “pre-steady-state target cleavage rate” value stood at 0.0169 ± 0.0041 in assay [1] and 0.00474 ± 0.0043 in assay [2].

With GGAGUGGAUACUAUACAACACUACUACCUCA, the “pre-steady-state target cleavage rate” value in assay [1] was determined as 0.00621 ± 0.0026; in assay [2], 0.00629 ± 0.003.

Turning to GGAGACCAAACUAUACAACCUACAACCUCA, the “pre-steady-state target cleavage rate” value was found to be 0.12 ± 0.035 in assay [1] and 0.008 ± 0.0041 in assay [2].

GGAGACCUAUCUAUAACAACCUACUACCUCA: the “pre-steady-state target cleavage rate” value in assay [1] came to 0.0615 ± 0.012; in assay [2] it was 0.00453 ± 0.0037.

For the sequence GGAGACGAUACUAUACAUCCUUCUACCUCA, the entries for the “pre-steady-state target cleavage rate” value in assay [1] and in assay [2] were 0.0277 ± 0.0037 and 0.00356 ± 0.0021, respectively.

As for GGAGACGAAAGUAUACAACCUACUACCUCA, the “pre-steady-state target cleavage rate” value in assay [1] stood at 0.108 ± 0.01; in assay [2], 0.0104 ± 0.0056.

As to GGAGUGCAAACUAUACAACCUACUACCUCA, the “pre-steady-state target cleavage rate” value in assay [1] was determined as 0.126 ± 0.012; in assay [2] it was 0.00676 ± 0.0044.

As to GGAGUGGAUACUAUACUAGCUACUACCUCA, the results for the “pre-steady-state target cleavage rate” value in assay [1] and in assay [2] were 0.158 ± 0.011 and 0.0081 ± 0.0031, respectively.

On to GGAGAGGAUACUAUAGAACCUACUACCUCA, for which the “pre-steady-state target cleavage rate” value was found to be 0.166 ± 0.013 in assay [1] and 0.00475 ± 0.0023 in assay [2].

For GGAGACCUAUCUAUACAACCUACUACCGUCA, the “pre-steady-state target cleavage rate” value in assay [1] turned out to be 0.141 ± 0.019; in assay [2], 0.00478 ± 0.0036.

Consider GGAGUGGAUACUAUACAACCGUACUACCUCA, for which the figures for the “pre-steady-state target cleavage rate” value in assay [1] and in assay [2] were 0.00369 ± 0.0022 and 0.00658 ± 0.0027, respectively.

On to GGAGACCAUACUAUAGAACCUACUACGUCA, for which the “pre-steady-state target cleavage rate” value in assay [1] turned out to be 0.0697 ± 0.013; in assay [2], 0.00374 ± 0.0034.

GGAGACGAUACUUAACAACCUACUACCUCA: the “pre-steady-state target cleavage rate” value in assay [1] came out at 0.134 ± 0.013; in assay [2], 0.00683 ± 0.0038.
